The text below walks through data of publication PMC9911399, “Two distinct binding modes provide the RNA-binding protein RbFox with extraordinary sequence specificity”.

Changes are numbered by the printed parent chain; changes in the protein carry UniProt numbers. The full ranking holds about 16,000 sequences; the median of “ka relative to ugcaugu” is about 0.096, and the highest 2% start at about 0.35. What follows is part of a selection rich in the highest values, with near analogues and random picks from the rest.

T1: RBFOX1 RRM RbFoxmut (Fox-RRM*) (Homo sapiens, UniProt Q9NWB1 109-208, R118D;E147R;N151S;E152T)
T1 sequence: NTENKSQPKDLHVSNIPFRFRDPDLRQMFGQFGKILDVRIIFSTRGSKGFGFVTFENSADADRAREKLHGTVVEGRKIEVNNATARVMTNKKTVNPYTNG

B1: UUGGUUA (DNA:RNA)
RNA: GGGAGACCGGAAUUCAGAUUGUCCUUGGUUAUUAAAUCCCGUCGUAGCCACCA
DNA 1: CAATCTGAATTCCGGTCTCCC
DNA 2: TGGTGGCTACGACGGGATT
B2: AUGACAU (DNA:RNA)
RNA: B1 RNA with U25A, G28A, U29C, U30A, A31U
DNA 1: CAATCTGAATTCCGGTCTCCC
DNA 2: TGGTGGCTACGACGGGATT
B3: CAAGGUA (DNA:RNA)
RNA: B1 RNA with U25C, U26A, G27A, U29G
DNA 1: CAATCTGAATTCCGGTCTCCC
DNA 2: TGGTGGCTACGACGGGATT
B4: UCUUGCG (DNA:RNA)
RNA: B1 RNA with U26C, G27U, G28U, U29G, U30C, A31G
DNA 1: CAATCTGAATTCCGGTCTCCC
DNA 2: TGGTGGCTACGACGGGATT
B5: UCUAAUU (DNA:RNA)
RNA: B1 RNA with U26C, G27U, G28A, U29A, A31U
DNA 1: CAATCTGAATTCCGGTCTCCC
DNA 2: TGGTGGCTACGACGGGATT
B6: AUACAAA (DNA:RNA)
RNA: B1 RNA with U25A, G27A, G28C, U29A, U30A
DNA 1: CAATCTGAATTCCGGTCTCCC
DNA 2: TGGTGGCTACGACGGGATT
B7: GGAUCUA (DNA:RNA)
RNA: B1 RNA with U25G, U26G, G27A, G28U, U29C
DNA 1: CAATCTGAATTCCGGTCTCCC
DNA 2: TGGTGGCTACGACGGGATT
B8: GUCCCCG (DNA:RNA)
RNA: B1 RNA with U25G, G27C, G28C, U29C, U30C, A31G
DNA 1: CAATCTGAATTCCGGTCTCCC
DNA 2: TGGTGGCTACGACGGGATT
B9: UGUAUGU (DNA:RNA)
RNA: B1 RNA with U26G, G27U, G28A, U30G, A31U
DNA 1: CAATCTGAATTCCGGTCTCCC
DNA 2: TGGTGGCTACGACGGGATT
B10: UGCUAUC (DNA:RNA)
RNA: B1 RNA with U26G, G27C, G28U, U29A, A31C
DNA 1: CAATCTGAATTCCGGTCTCCC
DNA 2: TGGTGGCTACGACGGGATT
B11: UGUAGGU (DNA:RNA)
RNA: B1 RNA with U26G, G27U, G28A, U29G, U30G, A31U
DNA 1: CAATCTGAATTCCGGTCTCCC
DNA 2: TGGTGGCTACGACGGGATT
B12: CUGUGUA (DNA:RNA)
RNA: B1 RNA with U25C, G28U, U29G
DNA 1: CAATCTGAATTCCGGTCTCCC
DNA 2: TGGTGGCTACGACGGGATT
B13: UGCUAUG (DNA:RNA)
RNA: B1 RNA with U26G, G27C, G28U, U29A, A31G
DNA 1: CAATCTGAATTCCGGTCTCCC
DNA 2: TGGTGGCTACGACGGGATT
B14: GGUCAUG (DNA:RNA)
RNA: B1 RNA with U25G, U26G, G27U, G28C, U29A, A31G
DNA 1: CAATCTGAATTCCGGTCTCCC
DNA 2: TGGTGGCTACGACGGGATT
B15: CCCUGUA (DNA:RNA)
RNA: B1 RNA with U25C, U26C, G27C, G28U, U29G
DNA 1: CAATCTGAATTCCGGTCTCCC
DNA 2: TGGTGGCTACGACGGGATT
B16: CUGUAUG (DNA:RNA)
RNA: B1 RNA with U25C, G28U, U29A, A31G
DNA 1: CAATCTGAATTCCGGTCTCCC
DNA 2: TGGTGGCTACGACGGGATT
B17: GUCAUGU (DNA:RNA)
RNA: B1 RNA with U25G, G27C, G28A, U30G, A31U
DNA 1: CAATCTGAATTCCGGTCTCCC
DNA 2: TGGTGGCTACGACGGGATT

In the experiment the target is T1, RBFOX1 RRM RbFoxmut (Fox-RRM*). The experiment is described as follows: EMSA; HiTS-Eq, 1 nM pool, 10 min; buffer printed only for the single-RNA assays: 10 mM Tris pH 7.5, 150 mM NaCl, 3.4 mM EDTA, 0.001% NP-40, 30 C. The following applies: tags: His6 N-terminal (pET28a); label: 5' 32P. Put shortly: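 Purified wild-type or mutant RbFox RRM at increasing concentrations was equilibrated with 1 nM of 5′-radiolabelled RNA carrying 7 randomized nucleotides for 10 min in 50 µL. Unbound RNA was separated by 8% native PAGE and sequenced. Relative association constants came from read-count changes of each RNA species compared with the control reaction, normalised to the cognate motif.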
Background: Mobility shift assays separate free from complexed probe on a gel.
Turning to B1, the binding signal was 0.155 KA relative to UGCAUGU.
Take B2: the binding signal was 0.0668 KA relative to UGCAUGU.
B3: the binding signal was 0.124 KA relative to UGCAUGU.
Turning to B4, the binding signal is 0.168 KA relative to UGCAUGU.
Regarding B5, the binding signal was 0.0829 KA relative to UGCAUGU.
As for B6, the binding signal is 0.0876 KA relative to UGCAUGU.
Then B7, with 0.154 KA relative to UGCAUGU; and B8, with 0.0635 KA relative to UGCAUGU; and B9, with 0.914 KA relative to UGCAUGU.
With B10, the binding signal was 0.255 KA relative to UGCAUGU.
Consider B11, for which the binding signal was 0.126 KA relative to UGCAUGU.
Then B12, with 0.281 KA relative to UGCAUGU; and B13, with 0.863 KA relative to UGCAUGU; and B14, with 0.512 KA relative to UGCAUGU.
On to B15, for which the binding signal was 0.201 KA relative to UGCAUGU.
As for B16, the figure is 1.11 KA relative to UGCAUGU; as for B17, 0.288 KA relative to UGCAUGU.
